# System: LOC_OS01G01410-cb001
# Experiment: thermal shift delta Tm vs DMSO control; higher = stronger stabilization (binding)
# Details: 12.5 µM; protein concentration 2 µM
# In short: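 Purified, E. coli-expressed rice kinase domain constructs were tested by differential scanning fluorimetry in 96-well plates: 19.5 μl of 2 μM kinase in 100 mM potassium phosphate pH 7.5, 150 mM NaCl, 10% glycerol, 5 × SYPRO Orange, plus compound in DMSO. Fluorescence was read from 25°C to 95°C at 0.05°C/s. Melting temperatures came from Boltzmann fits, and the shift is the triplicate mean relative to protein with DMSO alone.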
row,SMILES,thermal shift delta Tm
1,COCCNCc1ccc(-c2cc3nccc(Oc4ccc(NC(=O)C5(C(=O)Nc6ccc(F)cc6)CC5)cc4F)c3s2)nc1 [Sitravatinib (MGCD516)],4.2 °C
2,COCC(=O)NC/C=C/c1ccc2ncnc(Nc3ccc(Oc4ccc(C)nc4)c(C)c3)c2c1,1.96 °C
3,O=C(NOC[C@H](O)CO)c1ccc(F)c(F)c1Nc1ccc(I)cc1F,1.23 °C
4,Cc1cc(Nc2cc(N3CCN(C)CC3)nc(/C=C/c3ccccc3)n2)n[nH]1,2.2 °C
5,Nc1nc(N)c2nc(-c3cccc(O)c3)c(-c3cccc(O)c3)nc2n1,0.47 °C
6,Cc1nc(Nc2ncc(C(=O)Nc3c(C)cccc3Cl)s2)cc(N2CCN(CCO)CC2)n1 [Dasatinib],1.38 °C
7,O=C(c1ccc(Nc2nccc(-c3cc4ccccc4s3)n2)cc1)N1CCC(N2CCCC2)CC1 [IKK-16 (IKK Inhibitor VII)],2.52 °C
8,CC(C)CC(=O)Nc1n[nH]c2c1CN(C(=O)C1CCN(C)CC1)C2(C)C,0.12 °C
9,COc1cc2c(Oc3ccc(NC(=O)C4(C(=O)Nc5ccc(F)cc5)CC4)cc3F)ccnc2cc1OCCCN1CCOCC1,2.26 °C
10,OCCn1cc(-c2cnc3nnn(Cc4ccc5ncccc5c4)c3n2)cn1,0.52 °C
11,CC(C)(C)c1nc(-c2ccc(NC(=O)Nc3cccc(C(F)(F)F)c3)c3ccccc23)c2c(N)nccn12 [kira6],0.7 °C
12,COc1ccc(-c2ccc3ncc4c(c3c2)n(-c2ccc(N3CCNCC3)c(C(F)(F)F)c2)c(=O)n4C)cn1,1.5 °C
13,FC(F)(F)c1ccc(CNc2ccc(Cc3c[nH]c4ncc(Cl)cc34)cn2)cn1 [Pexidartinib (PLX3397)],1.9 °C

# Source: the supplement of paper PMC9694430
